From ChEMBL document CHEMBL4513216, “Probing the Open Global Health Chemical Diversity Library for Multistage-Active Starting Points for Next-Generation Antimalarials” (ACS Infect Dis, 2020)
Out of some 69,000 compounds screened, about 8,600 (12%) showed an effect of 50% or more. The sample holds strong results, similar compounds and a random draw of the others, so the mix is not that of the screen.

Test system: Plasmodium berghei
Assay: Screen against P. berghei liver stage (PbLuc), transformed with Luciferase, at 10uM
Format: functional, HepG2
Conditions: tested at 10 uM

Compound	INHIBITION [%]
CCOC(=O)c1n[nH]cc1-c1cncn1CCn1nc(C)c(Cl)c1C	-39.4
CN(C)C(=O)CN1CCCC(Cc2ccc(N3CCCC3)nn2)C1 (stereo not drawn)	42.4
Cc1c(C(=O)O)cnn1-c1ccc(-c2nc(C3CC3)no2)cn1	34
Fc1cccc(-n2nc(C3CC3)nc2CCn2cnnn2)c1	24.8
CN(Cc1cccnc1)[C@@H]1CN(C(=O)c2ccno2)[C@@H]2CCCO[C@H]12	50.3
CC(c1nc(C2CC2)no1)N1CCN(Cc2cccc(C#N)c2)CC1 (stereo not drawn)	60.5
CS(=O)(=O)N[C@@H]1CCN(Cc2ccncc2)[C@H]1Cc1cccnc1	4.27
Cc1cccc(CN2CCOCC3(CCN(C4CCOCC4)C3)C2)n1 (stereo not drawn)	-34.9
CC(C)CN1CCN(C)C(CCO)C1 (stereo not drawn)	34.4
CN(C)Cc1ccc(CNC(=O)NCC2(C)CCCS2)cc1 (stereo not drawn)	49.3
COc1nc2c(cc1C(=O)N1CCCOC(CN3CCCC3)C1)CCC2 (stereo not drawn)	54.5
Cc1noc(NC(=O)c2ccc(C#N)cc2)n1	-0.96
CC1CCN(Cn2nc(-c3ccc(F)cc3)oc2=O)CC1	9.25
Cc1nc(C)c(C)c(NCCSCc2[nH]cnc2C)n1	-8.47
O=C(NCCNc1ncccn1)c1scnc1Cl	11.9
CCc1c(C(=O)O)nnn1-c1ccc(C)cc1C	39.2
O=C1CC2(CCN(c3nncs3)C2)CN1c1ccc2c(c1)OCCO2 (stereo not drawn)	-7.29

Compound	INHIBITION [%]
O=C(NCc1ccccc1)[C@H]1C[C@H]2CN(S(=O)(=O)C3CC3)C[C@@H]1O2	31.8
COc1cccc(CN2CCCC3(CCN(C(=O)c4ccco4)C3)C2)c1 (stereo not drawn)	69.1
Cc1csc(N2CCCN(C(=O)c3ccoc3C)CC2)n1	15.3
Cc1cc(C)c2nc(CNCCNS(C)(=O)=O)cc(O)c2c1	43.9
COCC1CN(C(=O)c2ccnnc2)Cc2c1cnn2C (stereo not drawn)	48.3
COc1ccc(-c2noc(CN3CC(n4cccn4)C3)n2)c(OC)c1	-18
Cc1nc(C(=O)N2CCCC2c2c(C)nn(C)c2Cl)ccc1C#N (stereo not drawn)	0.914
Cc1ccc2nc(C)cc(C(=O)N3C[C@H]4CCC[C@@]4(CO)C3)c2c1	75.7
COCCN1C[C@@H]2CN(c3ncc(F)cn3)C[C@@H]2C1=O	53.4
O=C1[C@@H]2CC[C@@H](CN(Cc3ccccc3OC(F)F)C2)N1CC1CC1	18.5
CC(C)(C)c1cnc(CN2CCC(NC(=O)NC3CCCCC3)CC2)o1	60.8
O=C(C1CC1)N1CCCC(c2nc(O)cc(-c3ccncc3)n2)C1 (stereo not drawn)	47.2
COc1cccc(CNC(=O)CC2CSc3nc(C)c(C)c(=O)n32)c1 (stereo not drawn)	27
Cc1ccc(-c2nc(CN3CCOC(CN(C)C)C3)co2)cc1 (stereo not drawn)	58.5
Cn1ccc(C(=O)NCc2ccc(N3CCCCCC3)nc2)cc1=O	17.4
CC1=CC[C@@H]2CN(C(=O)c3ccc(-c4cc[nH]n4)cc3)C[C@@H]2C1	-37.1
